Laboratory results from PubChem BioAssay AID588413 (Sanford-Burnham Center for Chemical Genomics, 2011).
Several values for one entry are separate records, joined by “and”; a condition that tells them apart may be missing. Equal entries are not always repeated. Out of some 340,000 compounds screened, about 2,500 (0.74%) were called active. This is one part of a sample in which actives are shown more often than they occur.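 How the source made its calls: active means inhibition above about 55% (limit read from the data); inactive means the rest.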

experiment: blockers of Gli reporter signaling – luciferase luminescence, Sufu-KO-LIGHT cells, uHTS, primary screen (AID 588413); conditions: Sufu-KO-LIGHT fibroblasts, at 5 µM, hits give high values;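 further: 0% = DMSO-treated cells and 100% = wells with medium but no cells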

Compound | inhibition
N#Cc1ccsc1NC(=O)CN1CCN(S(=O)(=O)c2cc(Cl)ccc2Cl)CC1 | 1.78% (inactive)
COC(C[C@@H](O)C[C@H](O)[C@H](C)OCc1ccccc1)OC | 7.28% (inactive)
CCCc1nnc(SCC(=O)Nc2ccc(C(=O)OCC)cc2)o1 | -7.14% (inactive)
COc1ccc(Cn2c(=O)cc(C)[nH]c2=S)cc1 | 8.5% (inactive)
Cc1ccc2cc(/C=N/Nc3ccc(C(=O)O)cc3)c(Cl)nc2c1 | -101% (inactive)
CCOC(=O)CCNC(=O)N1CCCC(C(=O)c2ccccc2SC)C1 (stereo unspecified) | 4.81% (inactive)
COc1ccc(F)cc1C(=O)C1CCCN(C(=O)CCc2ccccn2)C1 (stereo unspecified) | 12.7% (inactive)
O=C(CN1CCCCC1)NC(=O)Nc1ccccc1F | -7.73% (inactive)
COc1ccccc1/C=C/CN1CCC(CO)(Cc2ccccc2)CC1 | 65.4% (active)
NC(=O)c1ccc(N2CCCC2)nc1 | 1.14% (inactive)
CCOc1cccc(NC(=O)Cn2nc(-c3ccc4c(c3)OCCO4)ccc2=O)c1 | -1.4% (inactive)
O=C1/C(=C/c2ccc(F)cc2)SC(=S)N1CCCC(=O)N1CCCCC1CCO (stereo unspecified) | -14.7% (inactive)
CC(C)NC(=O)C(=O)NCCN1CCN(S(=O)(=O)c2ccc(Cl)cc2)CC1 | -1.75% (inactive)
Cc1ccc(C(=O)NCC(=O)O)s1 | -7.96% (inactive)
Cn1cc(S(=O)(=O)Nc2ccc(Cl)cc2Cl)c(=O)n(C)c1=O | 1.79% (inactive)
CC[C@]12c3[nH]c4ccc(OC)cc4c3CCN1C(=O)C(CC(=O)NCc1ccco1)C[C@@H]2C(=O)N1CCN(C(=O)C2CC2)CC1 (stereo partly specified) | -2.82% (inactive)
O=C(CSCc1ccccc1)N1CCc2ccccc21 | -87.8% (inactive)
Cc1cc(C(=O)CSc2nc(N)cc(=O)[nH]2)c(C)n1-c1cccc(F)c1 | 56.6% (active)
C[C@@H]1CN([C@@H](C)CO)C(=O)c2cc(NC(=O)C3CC3)ccc2O[C@H]1CN(C)C | -16% (inactive)

Compound | inhibition
Brc1c(CSc2nncc3ccccc23)nc2ccccn12 | 65% (active)
c1ccc(C(=NNc2nc3ccccc3s2)c2ccccn2)cc1 | 82.5% (active)
Cn1c(=O)c2c(nc(OCc3cccnc3)n2Cc2ccccc2)n(C)c1=O | 8.04% (inactive)
Cc1ccc(Cl)cc1-c1ccc(/C=N/n2cnnc2)o1 | 20.2% (inactive)
C=CC(=O)Nc1ccc(Nc2ccnc(Nc3ccc(N4CCN(C)CC4)cc3)n2)cc1 | 21.8% (inactive)
C[C@@H]1NS(=O)(=O)c2cc(Cl)ccc2O[C@@H]1c1ccccc1 | -5.11% (inactive)
Cc1ccc(-n2ncc3c2CCCC3NC(=O)c2cnccn2)cc1C (stereo unspecified) | 20.6% (inactive)
Cc1ccc(NC(=O)[C@H](Cc2ccccc2)NC(=O)C2CCNCC2)cc1 | 2.89% (inactive)
O=C(CCc1ccccc1)Nc1ccnn1C1CCN(Cc2ccc(OCCO)cc2)CC1 | 11.7% (inactive)
O=C(NCCS(=O)(=O)NCc1ccc(Cl)cc1)c1ccccc1 | -12.9% (inactive)
COc1cccc(Oc2ccc(N)cc2)c1 | -23.1% (inactive)
Cn1cnc2c1c(=O)n(Cc1ccccc1C#N)c(=O)n2C | 6.5% (inactive)
CCC(=C/c1sc2ccc3ccccc3c2[n+]1C)/C=C1\Sc2ccc3ccccc3c2N1C | 64.2% (active)
COc1ccc(Nc2ncnc3ccc(Br)cc23)c(OC)c1 | 26.3% (inactive)
CS(=O)(=O)N1CCCC(C(=O)Nc2ccccc2C(F)(F)F)C1 (stereo unspecified) | -2.21% (inactive)
Cc1ccc(NC(=O)c2ccc(CSc3ncnc4nc[nH]c34)cc2)c(C)c1 | -3.19% (inactive)
COc1ccc(OC)c(Cc2cnc3nc(N)nc(N)c3c2C)c1 | 63.1% (active)
COc1ccccc1N1CCN(C(=O)c2cc(=O)c3cc(C)ccc3o2)CC1 | 7.53% (inactive)
Cc1ccc(C(=O)C[n+]2cc(-c3ccccc3)n3c2CCCCC3)cc1 | 67.1% (active) and 72.5% (active)

Compound | inhibition
Cn1c(N)c(C(=O)COC(=O)/C=C/c2ccc(OC(F)F)cc2)c(=O)n(C)c1=O | 5.01% (inactive)
FC(F)(F)c1cccc(N/N=C/c2ccccc2)c1 | 2.85% (inactive)
CN(O)C(=S)c1ccccc1 | 82.7% (active)
COc1ccccc1C(=O)Nc1ccnn1C1CCN(Cc2cnn(C)c2)CC1 | 8.85% (inactive)
CCOC(=O)c1c(C)[nH]c2c1-c1ccccc1C(=O)C2=O | 95.8% (active)
CC(=O)Nc1ccc(Nc2c([N+](=O)[O-])cc(S(C)(=O)=O)cc2[N+](=O)[O-])cc1 | -0.18% (inactive)
O=c1c2cc([N+](=O)[O-])ccc2nc2n1CCC2 | -23.1% (inactive)
CN1CCN(NC(=O)Nc2ccc(Br)cc2)CC1 | -5.05% (inactive)
Cc1cc(C(=O)NCCc2ccc(Cl)cc2)n(-c2ccccc2)n1 | -16.3% (inactive)
CCCc1nc(N)nc2c1C(=O)CC(C)(C)C2 | 77.6% (active)
O=C(NCC(=O)N1CCCCCCC1)c1ccccc1Cl | -20.5% (inactive)
c1c2c(cc3sc(N4CCCCC4)nc13)OCCO2 | 66.6% (active)
Cc1cc(S(=O)(=O)N2CCOCC2)ccc1OCC(=O)Nc1cccc(C(F)(F)F)c1 | -8.26% (inactive)
COc1ccc(C2C(C#N)=C(/N=C/N3CCOCC3)OC3=C2C(=O)CC(C)(C)C3)cc1OC (stereo unspecified) | 1.58% (inactive)
COc1ccc2cc(C3=CC(=O)C[C@H](c4ccc5c(c4)OCO5)C3)ccc2c1 | -5.21% (inactive)
CN(/N=C/c1ccccc1)C(=S)c1ccccc1 | 2.13% (inactive)
COc1cccc(CC(=NO)c2cccc(OC)c2)c1 | -2.96% (inactive)
CCCN(CCC)C(=O)C1c2ccccc2Oc2ccccc21 | -1.09% (inactive)
